Columns and labels:
CHO = test: % viability of CHO cells (MTT); higher = less toxic; settings: 48 h
How it was run: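 CHO cells were seeded at 10^6 cells/well in 200 µL and left overnight to attach. The medium was then replaced with fresh medium containing compound at 2 or 20 µM for 48 h. Survival was read colorimetrically with the tetrazolium (MTT) assay. Percent viability was expressed relative to untreated cells.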

HepG2-A16-CD81 = test: % inhibition of HepG2 viability (CellTiter-Glo); higher = more toxic; settings: 5 µM
[1] = system: Plasmodium falciparum NF54 stage IV/V gametocytes; test: % inhibition of gametocyte viability (PrestoBlue); higher = more inhibition; settings: 48 h
How it was run: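 Stage IV/V NF54 gametocytes (2% gametocytaemia, 5% haematocrit, 100 µL/well) were exposed to compound at 1 or 5 µM. Incubation was 48 h at 37 °C, stationary and hypoxic, followed by 10 µL PrestoBlue for 2 h. Fluorescence at 612 nm was read on 70 µL of transferred supernatant. Percent inhibition of gametocyte viability was normalised to DMSO and kill controls from a single run.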

[2] = system: Plasmodium falciparum NF54 asexual blood stage; test: % inhibition of asexual blood stage proliferation (pLDH); higher = more inhibition; settings: 72 h
How it was run: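 Plasmodium falciparum NF54 ring-stage cultures (1% haematocrit, 2% parasitaemia) were exposed to compound at 2 or 20 µM in 96-well plates. Incubation was 72 h at 37 °C under 4% CO2, 3% O2 and 93% N2. Survival was read colorimetrically at 620 nm with the parasite lactate dehydrogenase assay. Percent inhibition of asexual proliferation was normalised to DMSO and kill controls, and the screen was run on two separate occasions.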

[3] = system: Plasmodium falciparum NF54 stage IV/V gametocytes; test: % inhibition of gametocyte viability (ATP bioluminescence); higher = more inhibition; settings: 24 h
How it was run: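 In 96-well plates, compound at 1 or 5 µM was added to 30,000 density-gradient-enriched stage IV/V NF54 gametocytes per well and incubated for 24 h at 37 °C. ATP readout used the Promega BacTiter Glo bioluminescence system. Percent inhibition of gametocyte viability comes from a single run, normalised to control wells.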

[4] = system: Plasmodium falciparum NF54 stage IV/V gametocytes; test: % inhibition of gametocyte viability (luciferase reporter); higher = more inhibition; settings: 48 h
How it was run: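 Percent inhibition was normalised to controls from a single run. Stage IV/V gametocytes of the NF54-Pfs16-GFP-Luc line, at 2% gametocytaemia and 2% haematocrit, were exposed to compound at 1 or 5 µM for 48 h at 37 °C under stationary, hypoxic conditions. Luminescence was then read from 30 µL lysate mixed with 30 µL Promega luciferin substrate on a GloMax-Multi+ reader with 10 s integration.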

[5] = system: Plasmodium berghei ANKA liver stage in HepG2-A16-CD81; test: % inhibition of liver stage parasite viability (luciferase); higher = more inhibition; settings: 5 µM; 48 h
Protocol: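 Single-concentration screen of the MMV Pandemic Response Box. P. falciparum NF54 asexual blood stages: pLDH assay, 72 h at 37 °C, 2 and 20 µM, n=2. Stage IV/V gametocytes (NF54): luciferase reporter (NF54-Pfs16-GFP-Luc, 48 h), ATP bioluminescence (24 h) and PrestoBlue (48 h) at 1 and 5 µM, n=1. P. berghei liver stage (luciferase in HepG2-A16-CD81, 48 h post infection) at 5 µM, n=4. All normalised to DMSO and kill controls as % inhibition.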
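For % inhibition of HepG2 viability (CellTiter-Glo) in this document: HepG2-A16-CD81 hepatoma cells plated as in the liver-stage assay but without sporozoites, with DMSO wells as negative and 25 µM puromycin as positive control.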

| Compound | % viability of CHO cells (CHO; 2 µM) [%] | % viability of CHO cells (CHO; 20 µM) [%] | % inhibition of HepG2 viability (HepG2-A16-CD81) [%] | % inhibition of gametocyte viability ([1]; 1 µM) [%] | % inhibition of gametocyte viability ([1]; 5 µM) [%] | % inhibition of asexual blood stage proliferation ([2]; 2 µM) [%] | % inhibition of asexual blood stage proliferation ([2]; 20 µM) [%] | % inhibition of gametocyte viability ([3]; 1 µM) [%] | % inhibition of gametocyte viability ([3]; 5 µM) [%] | % inhibition of gametocyte viability ([4]; 1 µM) [%] | % inhibition of gametocyte viability ([4]; 5 µM) [%] | % inhibition of liver stage parasite viability [5] [%] |
| --- | --- | --- | --- | --- | --- | --- | --- | --- | --- | --- | --- | --- |
| CC(Cc1ccccc1)C(=O)Nc1ccc(Cl)cc1C(=O)O (configuration not stated) | 102 | 99.8 | 5.78 | < 0 | < 0 | 35.5 | 76.5 | < 0 | < 0 | 13.7 | 11.5 |  |
| O=C(/C=C\n1cnc(-c2cc(C(F)(F)F)cc(C(F)(F)F)c2)n1)NNc1ccccn1 | 117 | 91.3 | 31.8 | 10.8 | < 0 | 13.9 | 40 | < 0 | < 0 | 13.4 | < 0 |  |
| O=C(O)c1ccccc1Sc1ncnc2sc3c(c12)CCC3 | 103 | 89.7 | 4.01 | 20 | 18.3 | -19.5 | -13.7 | 2.23 | < 0 | < 0 | < 0 |  |
| O=c1cc(Nc2ccc3ccccc3c2)[nH]c(=O)[nH]1 | 85.2 | 85.2 | 4.08 | < 0 | 4.14 | 1.56 | 3.03 | < 0 | < 0 | < 0 | 1.22 | 39.9 |
| CN1c2ccc(Cl)cc2N(c2ccccc2)C(=O)c2cn(Cc3ccc(CN4CCOCC4)cc3)nc21 | 90.9 | 69.1 | -4.81 | 18.2 | 30.1 | 0.489 | 23.7 | 0.0957 | < 0 | 15.5 | 0.583 | 38.6 |
| Cn1cncc1[C@@](N)(c1ccc(Cl)cc1)c1ccc2c(c1)c(-c1cccc(Cl)c1)cc(=O)n2C | 94.8 | 47.9 | 31.9 | 21.7 | 31.8 | 51.2 | 75.9 | 15.7 | 16.3 | 0.69 | < 0 | 60.7 |
| Cc1cc(NS(=O)(=O)c2ccc(-c3ccc(F)cc3F)cc2)no1 | 95.4 | 116 | 1.14 | 2.55 | 66.2 | -0.00494 | -3.92 | 0.517 | < 0 | < 0 | < 0 |  |
| CC[C@H](NC(=O)[C@H](C)NC)C(=O)N1C[C@@H](O)C[C@H]1Cc1c(-c2[nH]c3cc(F)ccc3c2C[C@@H]2C[C@H](O)CN2C(=O)[C@H](CC)NC(=O)[C@H](C)NC)[nH]c2cc(F)ccc12 | 102 | 117 | 15 | 5.89 | 54.9 | 75.7 | 83.1 | 28.6 | 76.9 | 17 | 56 | 37.5 |
| Cc1c(F)cccc1NC(=O)Nc1ccc(Cl)c(S(=O)(=O)[C@H]2CCCNC2)c1O | 115 | 118 | -8.8 | < 0 | < 0 | 15.9 | 41.5 | 8.93 | < 0 | 0.356 | < 0 | 13.1 |
| Clc1cc(Cl)c2c(c1)CCc1ccccc1C2n1ccnc1 (configuration not stated) | 100 | 76.3 | 26.4 | 64.7 | 76.1 | 94.1 | 89.5 | 25.2 | 75.4 | < 0 | 81.4 | 53.2 |
| O=S(=O)(NCB(O)O)c1ccc(-c2nnn[nH]2)cc1C(F)(F)F | 86.3 | 66.1 | 3.27 | 18 | 9.79 | 29.1 | 28.6 | < 0 | < 0 | 1.13 | 3.64 | 29.3 |
| N=C(N)NCCCCC(=O)Nc1cc(C(F)(F)F)cc(NC(=O)c2cc(C(=O)Nc3cc(C(F)(F)F)cc(NC(=O)CCCCNC(=N)N)c3O[C@@H]3CCNC3)ncn2)c1O[C@@H]1CCNC1 | 120 | 43 | 15 | < 0 | < 0 | 76.8 | 114 | 9.98 | 39.3 | 19.3 | 78.2 | 35.9 |
| NCC(=O)Nc1ccc(-n2nc(C(F)(F)F)cc2-c2ccc3c(ccc4ccccc43)c2)cc1 | 124 | 64.1 | 9.92 | 22.9 | 12.6 | 1.4 | 67.6 | 31 | 93.6 | < 0 | < 0 | 20.2 |
| Nc1nc(C(F)(F)F)cc2c1[nH]c(=O)n2Cc1ccccc1 | 89.2 | 102 | 8.47 | 2.55 | 20.9 | 2.26 | 35 | < 0 | < 0 | 18.1 | < 0 | -12.1 |
| CCOCc1nc2c(N)nc3ccccc3c2n1CC(C)(C)O | 84 | 69.2 | 8.2 | 8.02 | 14.8 | 58 | 77 | < 0 | < 0 | 2.74 | 5.55 | 18.3 |
| COc1ccc(OCc2ccc(COc3c(Cl)cccc3Cl)cc2)c(Cl)c1 | 99.5 | 100 | -5.86 | < 0 | < 0 | 21.2 | 68.1 | 4.45 | < 0 | < 0 | < 0 | 33.2 |
| CCc1cc(Nc2cc(=O)n(CCN3CCN(C(=O)c4ccccc4)CC3)c(=O)[nH]2)ccc1C | 93.2 | 103 | -1.38 | < 0 | 23.7 | -6.84 | 61.3 | < 0 | < 0 | < 0 | 9.16 | 10.7 |
| C/C(=N\NC(=O)C1CC1c1ccccc1)c1ccc(NC(=O)c2ccco2)cc1 (configuration not stated) | 101 | 69.1 | -5.96 | < 0 | 14.5 | 18.8 | 38.7 | 3.34 | < 0 | < 0 | < 0 | 13.7 |
